Experimental data reported in ChEMBL document CHEMBL4513149, “CO-ADD screening of MMV (CH) - MMV compounds” (2021).
Results with a measured potency or affinity are listed apart.

What was measured:
Staphylococcus aureus = conditions: Concentration 20 uM; ASSAY_TEST Inhibition of Bacterial Growth; detection method Absorption (OD600); MEDIA CAMHB; plate type 384well; NBS; CORNING #3640; time 18 hr
Escherichia coli = conditions: Concentration 20 uM; ASSAY_TEST Inhibition of Bacterial Growth; detection method Absorption (OD600); MEDIA CAMHB; plate type 384well; NBS; CORNING #3640; time 18 hr

CC(C)(C(=O)Nc1ccc(F)cc1)n1cc(-c2ccccc2F)cn1
Inhibition (Staphylococcus aureus): 21.36% | Inhibition (Escherichia coli): 9.99%

C[C@H](C(N)=O)N1CCCC[C@@H]1c1ccc(OCc2cccc(F)c2)cc1
Inhibition (Staphylococcus aureus): 12.73% | Inhibition (Escherichia coli): 2.14%

CC(C)(C)n1nc(Cc2ccc(F)c(Cl)c2)c2c(N)ncnc21
Inhibition (Staphylococcus aureus): 12.68% | Inhibition (Escherichia coli): 11.38%

CN1CCN(c2nccc3[nH]c(-c4cccc(F)c4)cc23)CC1
Inhibition (Staphylococcus aureus): 12.79% | Inhibition (Escherichia coli): 3.68%

COc1ccc(-c2cc(NC(=O)c3ccc(F)cc3Cl)ccc2OC)cc1
Inhibition (Staphylococcus aureus): 17.79% | Inhibition (Escherichia coli): 8.24%

CC1COC2(CCN(c3nc(=O)c4cc(C(F)(F)F)cc([N+](=O)[O-])c4s3)CC2)O1 (centres undefined)
Inhibition (Staphylococcus aureus): 16.17% | Inhibition (Escherichia coli): 4.14%

COc1cccc(-c2cc3c(Nc4cccnc4)nccc3[nH]2)c1
Inhibition (Staphylococcus aureus): 13.42% | Inhibition (Escherichia coli): -3.86%

CNc1cc(C)nc(C2CN(C(=O)c3n[nH]c4ccccc34)CCO2)c1 (centres undefined)
Inhibition (Staphylococcus aureus): 17.74% | Inhibition (Escherichia coli): 10.11%

CCOc1ccc(-c2nc(CNCCc3ccc(F)cc3)cs2)cc1
Inhibition (Staphylococcus aureus): 30.74% | Inhibition (Escherichia coli): 7.75%

CCOc1ccc2cc(-c3nn(C(C)(C)C)c(N)c3C(N)=O)cnc2c1.Cl
Inhibition (Staphylococcus aureus): 14.66% | Inhibition (Escherichia coli): 7.93%

N#CCN(CCCCN1CCN(c2ccc(F)cc2)CC1)C(=O)OCc1ccccc1
Inhibition (Staphylococcus aureus): 23.36% | Inhibition (Escherichia coli): 7.95%

CC(C)(CN)c1nc(-c2ccc(Cl)c(O)c2)c(-c2ccnc(N)n2)[nH]1.O=C(O)C(F)(F)F.O=C(O)C(F)(F)F
Inhibition (Staphylococcus aureus): 18.2% | Inhibition (Escherichia coli): 12.46%
